Measurements taken from the supplement of paper PMC8975748.
Counter-ions that a name gives are not always drawn. ± gives the standard deviation of the averaged measurements.

system: Saccharomyces cerevisiae BY4741 SeMeCo community; assay: mean cell size (pixel area) (pixels); higher = larger cells; settings: 10 µM; 24 h; SM minimal medium
Summary of the method: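 Plates of 384 wells were acoustically predosed with drug at a final 10 µM in SM medium, and 70 µl of a Saccharomyces cerevisiae BY4741 preculture diluted from OD600 = 1.0 to OD600 = 0.3 was added for 24 h. The yeast formed a four-plasmid fluorescent community in which each plasmid complements one auxotrophy and carries a fluorescent marker. Fixed cells were imaged by automated confocal microscopy and analysed in Harmony for mean cell pixel area per well. Values are means of 3 replicates. Same SeMeCo high-content imaging drug screen: Selleck FDA-approved drugs at 10 µM, 24 h in SM medium, 384-well plates, 3 replicates.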

SMILES | mean cell size
CC(=O)OCC1=C(C(=O)O)N2C(=O)[C@@H](NC(=O)CSC(=NC(C)C)NC(C)C)[C@H]2SC1 [Cefathiamidine] | 12.3 ± 0.14
O=C(O)C1=C(CSc2nnnn2CS(=O)(=O)O)CS[C@@H]2[C@H](NC(=O)[C@H](O)c3ccccc3)C(=O)N12 [Cefonicid sodium] | 12.47 ± 0.07
CNS(=O)(=O)Cc1ccc2[nH]cc(CCN(C)C)c2c1 [Sumatriptan Succinate] | 12.34 ± 0.1
CN(C)[C@@H]1C(O)=C(C(N)=O)C(=O)[C@@]2(O)C(O)=C3C(=O)c4c(O)cccc4[C@@](C)(O)[C@H]3C[C@@H]12 [Tetracycline HCl] | 12.3 ± 0.19
COc1ccc2c(c1)C(=O)N(CCc1ccc(S(=O)(=O)NC(=O)NC3CCCCC3)cc1)C(=O)C2(C)C [Gliquidone] | 12.5 ± 0.12
CN(C)[C@@H]1C(O)=C(C(N)=O)C(=O)[C@@]2(O)C(O)=C3C(=O)c4c(O)cccc4[C@@](C)(O)[C@H]3[C@H](O)[C@@H]12 [Oxytetracycline (Terramycin)] | 12.87 ± 0.067
O=C(O)CCCCCCCC(=O)O [Azelaic acid] | 12.4 ± 0.2
CN[C@H]1CC[C@@H](c2ccc(Cl)c(Cl)c2)c2ccccc21 [Sertraline HCl] | 12.4 ± 0.056
CN(C)CCCN1c2ccccc2Sc2ccccc21 [Promazine hydrochloride] | 12.5 ± 0.15
C[C@H]1c2cccc(O)c2C(=O)C2=C(O)[C@]3(O)C(=O)C(C(N)=O)=C(O)[C@@H](N(C)C)[C@@H]3[C@@H](O)[C@@H]21 [Doxycycline] | 12.1 ± 0.32
CO[C@@H]1[C@@H](O[C@@H]2O[C@H](C)[C@@H](O[C@H]3C[C@@](C)(O)[C@@H](OC(=O)CC(C)C)[C@H](C)O3)[C@H](N(C)C)[C@H]2O)[C@@H](CC=O)C[C@@H](C)[C@@H](O)/C=C/C=C/C[C@@H](C)OC(=O)C[C@H]1O [Kitasamycin] | 12.32 ± 0.037
CC1(C)S[C@@H]2[C@H](NC(=O)[C@H](N)c3ccc(O)cc3)C(=O)N2[C@H]1C(=O)O [Amoxicillin trihydrate] | 12.19 ± 0.082
C=CC1=C(C(=O)O)N2C(=O)[C@@H](NC(=O)/C(=N\O)c3csc(N)n3)[C@H]2SC1 [Cefdinir] | 12.48 ± 0.068
Cc1cccc(N(C)C(=S)Oc2ccc3ccccc3c2)c1 [Tolnaftate] | 12.3 ± 0.27
COc1ccc2cc([C@H](C)C(=O)O)ccc2c1 [Naproxen] | 13 ± 0.17
CCCCCCCCCC(=O)CC(O)S(=O)(=O)O (stereo unspecified) [Sodium Houttuyfonate] | 12.02 ± 0.032

SMILES | mean cell size
CO[C@H]1/C=C/O[C@@]2(C)Oc3c(C)c(O)c4c(c3C2=O)C2=NC3(CCN(CC(C)C)CC3)NC2=C(NC(=O)/C(C)=C\C=C\[C@H](C)[C@H](O)[C@@H](C)[C@@H](O)[C@@H](C)[C@H](OC(C)=O)[C@@H]1C)C4=O [Rifabutin] | 12.6 ± 0.21
CC(C)(C)[C@H]1CC[C@H](CC2=C(O)C(=O)c3ccccc3C2=O)CC1 [Buparvaquone] | 12.1 ± 0.18
O=c1[nH]cnc2c1ncn2[C@H]1CC[C@@H](CO)O1 [Didanosine] | 12.4 ± 0.19
CN(C)c1cc(NC(=O)CNC(C)(C)C)c(O)c2c1C[C@H]1C[C@H]3[C@H](N(C)C)C(O)=C(C(N)=O)C(=O)[C@@]3(O)C(O)=C1C2=O [Tigecycline] | 12.8 ± 0.2
CCCCCCCCCC(=O)N[C@H]1[C@H](Oc2c3cc4cc2Oc2ccc(cc2Cl)[C@@H](O[C@@H]2O[C@H](CO)[C@@H](O)[C@H](O)[C@H]2NC(C)=O)[C@@H]2NC(=O)[C@H](NC(=O)[C@@H]4NC(=O)[C@H]4NC(=O)[C@@H](Cc5ccc(c(Cl)c5)O3)NC(=O)[C@H](N)c3ccc(O)c(c3)Oc3cc(O)cc4c3)c3ccc(O)c(c3)-c3c(OC4O[C@H](CO)[C@@H](O)[C@H](O)[C@@H]4O)cc(O)cc3[C@@H](C(=O)O)NC2=O)O[C@H](CO)[C@@H](O)[C@@H]1O (stereo partly specified) [Teicoplanin] | 11.8 ± 0.16
C[C@@H]1NC(=O)[C@@H](N)CNC(=O)[C@H](C2CCNC(=N)N2)NC(=O)/C(=C/NC(N)=O)NC(=O)[C@H](CNC(=O)CC(N)CCCN)NC1=O.N=C1NCC[C@H]([C@@H]2NC(=O)/C(=C/NC(N)=O)NC(=O)[C@H](CNC(=O)C[C@@H](N)CCCN)NC(=O)[C@H](CO)NC(=O)[C@@H](N)CNC2=O)N1 [Capreomycin Sulfate] | 12.1 ± 0.22
C=C1CC[C@@H]2[C@](C)(CO)[C@H](O)CC[C@@]2(C)[C@H]1C/C=C1\C=COC1=O [Dehydroandrographolide] | 12.37 ± 0.086
CN(C)c1ccc(O)c2c1C[C@H]1C[C@H]3[C@H](N(C)C)C(O)=C(C(N)=O)C(=O)[C@@]3(O)C(O)=C1C2=O [Minocycline HCl] | 12.2 ± 0.13
Fc1ccc([C@@H]2CCNC[C@H]2COc2ccc3c(c2)OCO3)cc1 [Paroxetine mesylate] | 12.1 ± 0.27
O=S(=O)(O)CCCCOC[C@H]1O[C@@H]2O[C@H]3[C@H](O)[C@@H](O)[C@@H](O[C@H]4[C@H](O)[C@@H](O)[C@@H](O[C@H]5[C@H](O)[C@@H](O)[C@@H](O[C@H]6[C@H](O)[C@@H](O)[C@@H](O[C@H]7[C@H](O)[C@@H](O)[C@@H](O[C@H]8[C@H](O)[C@@H](O)[C@@H](O[C@H]1[C@H](O)[C@H]2O)O[C@@H]8CO)O[C@@H]7COCCCCS(=O)(=O)O)O[C@@H]6COCCCCS(=O)(=O)O)O[C@@H]5COCCCCS(=O)(=O)O)O[C@@H]4COCCCCS(=O)(=O)O)O[C@@H]3COCCCCS(=O)(=O)O | 12.1 ± 0.26
C[C@H]1c2cccc(O)c2C(=O)C2=C(O)[C@]3(O)C(=O)C(C(N)=O)=C(O)[C@@H](N(C)C)[C@@H]3[C@@H](O)[C@@H]21 [Doxycycline monohydrate] | 12.2 ± 0.19
Cc1c(C)c2c(c(C)c1O)CC[C@@](C)(CCC[C@H](C)CCC[C@H](C)CCCC(C)C)O2 [Vitamin E] | 12.2 ± 0.22
CC[C@H]1OC(=O)C[C@@H](O)[C@H](C)[C@@H](O[C@@H]2O[C@H](C)[C@@H](O[C@H]3C[C@@](C)(O)[C@@H](O)[C@H](C)O3)[C@H](N(C)C)[C@H]2O)[C@@H](CC=O)C[C@@H](C)C(=O)/C=C/C(C)=C/[C@@H]1CO[C@@H]1O[C@H](C)[C@@H](O)[C@@H](OC)[C@H]1OC [Tylosin tartrate] | 12.45 ± 0.055
COc1ccc([C@H]2CNC(=O)C2)cc1OC1CCCC1 [S- (+)-Rolipram] | 12.43 ± 0.11
O=C1C(O)=C([C@H]2CC[C@H](c3ccc(Cl)cc3)CC2)C(=O)c2ccccc21 [Atovaquone] | 12.39 ± 0.12
